From paper PMC5540273 (PLoS ONE, 2017) come the findings set out here.

Test systems include S6K1; SBK1; SGK2; SGK3; SGK; SIK2; SIK; SLK.
What all share (settings): concentration: 1 μM,replicates: in singlicate; n = 1
In experiment [1] the test system is RPS6KA4(Kin.Dom.1-N-terminal).
Experiment [2] has as its system RPS6KA4(Kin.Dom.2-C-terminal).
Experiment [3] deals with RPS6KA5(Kin.Dom.1-N-terminal).
Experiment [4] deals with RPS6KA5(Kin.Dom.2-C-terminal).
Experiment [5] has as its system T1, RSK1(Kin.Dom.1-N-terminal).
T1 construct: gene RPS6KA1

The test system of experiment [6] is T2, RSK1(Kin.Dom.2-C-terminal).
T2 construct: gene RPS6KA1

Experiment [7] relates to T3, RSK2(Kin.Dom.1-N-terminal).
T3 construct: gene RPS6KA3

Experiment [8] relates to T4, RSK2(Kin.Dom.2-C-terminal).
T4 construct: gene RPS6KA3

Experiment [9] has as its system T5, RSK3(Kin.Dom.1-N-terminal).
T5 construct: gene RPS6KA2

Experiment [10] deals with T6, RSK3(Kin.Dom.2-C-terminal).
T6 construct: gene RPS6KA2

In experiment [11] the test system is T7, RSK4(Kin.Dom.1-N-terminal).
T7 construct: gene RPS6KA6

The subject of experiment [12] is T8, RSK4(Kin.Dom.2-C-terminal).
T8 construct: gene RPS6KA6
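Further: KINOMEscan kinase panel screen.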

Regarding `CC(C)Nc1cc(-c2ccc3c(N)n[nH]c3c2)nc(N)n1` [GSK2221681], the “%Inh” value was found to be 0% in [1]; 88% in [2]; 0% in experiment [3]; 68% in experiment [4]; 28% in experiment [5]; 0% in [6]. In addition, the “%Inh” value in experiment [7] was found to be 8%; in experiment [8], 19%; in experiment [9], 18%; in experiment [10] it was 12%; in [11], 41%; in experiment [12], 12%. The “%Inh” value with S6K1 is 1%; in the experiment on SBK1, 1%; in the experiment on SGK2, 0%; in the experiment with SGK3, 7%; in the experiment on SGK, 0%; with SIK2, 0%. For the same compound, the “%Inh” value with SIK came to 0%; in the experiment with SLK, 4%.
`O=C(NCCNc1ccnc(NCc2ccc(F)cc2)n1)c1cc2ccccc2s1` [GSK1379944]: the “%Inh” value in [1] is listed as 28%; in [2] it was 0%; in [3], 24%; in experiment [4], 0%; in experiment [5] it was 11%; in experiment [6], 0%. In addition, the “%Inh” value came out at 0% in [7]; 18% in experiment [8]; 20% in [9]; 0% in experiment [10]; 0% in experiment [11]; 8% in experiment [12]. The “%Inh” value in the experiment with S6K1 was 9%; with SBK1, 7%; in the experiment on SGK2 it was 4%; in the experiment with SGK3, 34%; in the experiment on SGK it was 0%; in the experiment with SIK2, 0%. Moreover, the “%Inh” value in the experiment on SIK is on record as 0%; in the experiment on SLK, 12%.
With `CCN(CC)CCCCNc1ncc2cc(-c3c(Cl)cccc3Cl)c(NC(=O)NC(C)(C)C)nc2n1`, the “%Inh” value in experiment [1] came to 0%; in [2], 16%; in experiment [3] it was 8%; in experiment [4], 0%; in [5], 0%; in experiment [6], 13%. For the same compound, the “%Inh” value in [7] came to 0%; in [8], 0%; in experiment [9] it was 0%; in experiment [10], 14%; in experiment [11], 0%; in [12] it was 17%. Besides, the “%Inh” value is reported as 14% in the experiment on S6K1; 0% with SBK1; 0% with SGK2; 24% in the experiment on SGK3; 0% with SGK; 91.7% in the experiment with SIK2. For the same compound, the “%Inh” value in the experiment on SIK was 93.6%; in the experiment on SLK, 77%.
As to `C[C@H]1Oc2cc(cnc2N)-c2c(nn(C)c2C#N)CN(C)C(=O)c2ccc(F)cc21`, the “%Inh” value in experiment [1] was determined as 3%; in experiment [2], 0%; in experiment [3] it was 16%; in [4] it was 1%; in [5], 0%; in [6] it was 0%. Besides, the “%Inh” value in [7] is on record as 0%; in experiment [8], 0%; in experiment [9], 5%; in experiment [10], 14%; in experiment [11] it was 0%; in [12] it was 14%. Besides, the “%Inh” value is 0% in the experiment with S6K1; 69% with SBK1; 0% with SGK2; 0% in the experiment on SGK3; 0% with SGK; 0% in the experiment with SIK2. In addition, the “%Inh” value with SIK amounted to 12%; in the experiment with SLK, 98.3%.
As for `COc1ccc(C[C@@H](CN)NC(=O)c2cc(Br)c(-c3ccnc4[nH]ccc34)s2)cc1.Cl.Cl` [GSK1389063], the “%Inh” value in [1] turned out to be 68%; in experiment [2] it was 59%; in experiment [3], 87%; in experiment [4] it was 21%; in experiment [5] it was 42%; in [6], 0%. In addition, the “%Inh” value in experiment [7] amounted to 90.8%; in experiment [8] it was 0%; in [9] it was 63%; in experiment [10], 15%; in experiment [11], 88%; in [12], 8%. For the same compound, the “%Inh” value in the experiment on S6K1 stood at 86%; in the experiment on SBK1, 81%; with SGK2, 72%; with SGK3, 97.2%; in the experiment with SGK, 74%; with SIK2 it was 0%. Further, the results for the “%Inh” value in the experiment with SIK and in the experiment with SLK were 0% and 49%, respectively.
`NC(=O)c1cc(-c2ccccc2)cc2c(C3CCNCC3)c[nH]c12` [GSK301362]: the “%Inh” value in experiment [1] turned out to be 16%; in [2], 0%; in [3], 12%; in experiment [4] it was 4%; in [5], 8%; in experiment [6], 0%. The “%Inh” value in experiment [7] amounted to 0%; in experiment [8], 54%; in [9] it was 27%; in [10], 0%; in [11], 0%; in [12], 0%. Besides, the “%Inh” value with S6K1 is reported as 0%; with SBK1 it was 31%; with SGK2, 5%; in the experiment on SGK3 it was 0%; with SGK, 0%; in the experiment on SIK2, 59%. The “%Inh” value with SIK and in the experiment on SLK was 10% throughout.
`Cc1cc2cn[nH]c2cc1-c1cccc2c(N)c(C(N)=O)nnc12`: the “%Inh” value in [1] was 92.6%; in [2], 12%; in [3], 51%; in experiment [4] it was 2%; in experiment [5], 48%; in [6] it was 15%. For the same compound, the “%Inh” value in experiment [7] worked out at 58%; in [8], 0%; in experiment [9], 26%; in [10] it was 2%; in experiment [11] it was 40%; in experiment [12] it was 0%. In addition, the “%Inh” value worked out at 23% in the experiment with S6K1; 42% in the experiment with SBK1; 26% in the experiment with SGK2; 45% in the experiment on SGK3; 41% with SGK; 1% with SIK2. Further, the figures for the “%Inh” value in the experiment with SIK and in the experiment on SLK were 100% and 16%, respectively.
`Cc1ccc2c(-c3ccncc3)c(-c3ccc(F)cc3)nn2c1.Cl` [GW461484]: the “%Inh” value in experiment [1] is recorded as 18%; in [2] it was 0%; in experiment [3], 0%; in [4] it was 15%; in experiment [5], 0%; in experiment [6] it was 52%. Moreover, the “%Inh” value in experiment [7] is on record as 0%; in [8], 1%; in experiment [9], 1%; in experiment [10], 0%; in [11] it was 0%; in experiment [12], 87%. Moreover, the “%Inh” value in the experiment with S6K1 is reported as 0%; with SBK1, 22%; in the experiment with SGK2, 0%; in the experiment with SGK3, 4%; in the experiment with SGK it was 0%; in the experiment on SIK2, 0%. Moreover, the results for the “%Inh” value with SIK and with SLK were 0% and 2%, respectively.
For `CCn1c(-c2nonc2N)nc2c(C#CC(C)(C)O)nc(OCCN)cc21.Cl.Cl` [GSK902056], the “%Inh” value is 0% in [1]; 79% in experiment [2]; 23% in [3]; 38% in experiment [4]; 0% in experiment [5]; 0% in experiment [6]. Moreover, the “%Inh” value was 10% in experiment [7]; 22% in [8]; 19% in experiment [9]; 0% in experiment [10]; 2% in [11]; 0% in experiment [12]. The “%Inh” value in the experiment on S6K1 is recorded as 8%; with SBK1, 36%; in the experiment with SGK2 it was 17%; with SGK3 it was 0%; in the experiment on SGK, 0%; with SIK2 it was 0%. Moreover, the “%Inh” value in the experiment with SIK and in the experiment on SLK was 0% each time.
With `C[C@@H]1CCN(C(=O)CC#N)C[C@@H]1N(C)c1ncnc2[nH]ccc12`, the “%Inh” value in [2] is given as 0%; in experiment [3] it was 0%; in [4] it was 0%; in experiment [5], 20%; in experiment [6] it was 0%; in experiment [7], 0%. Besides, the “%Inh” value in experiment [8] was 0%; in experiment [9], 0%; in [10] it was 100%; in experiment [11] it was 0%; in [12], 100%; in the experiment on S6K1, 0%. Moreover, the “%Inh” value is 0% with SBK1; 0% in the experiment with SGK2; 5% in the experiment on SGK3; 0% in the experiment with SGK; 0% in the experiment on SIK2; 0% in the experiment on SIK. In the experiment with SLK, the “%Inh” value came out at 0%.
For `Cl.Oc1cc(-c2nc(-c3ccccc3)[nH]c2-c2ccncc2)ccc1Cl` [SB-386023], the “%Inh” value is listed as 0% in [1]; 13% in experiment [2]; 1% in [3]; 0% in experiment [4]; 4% in experiment [5]; 23% in experiment [6]. Further, the “%Inh” value in [7] is given as 0%; in experiment [8], 0%; in [9] it was 0%; in [10], 0%; in experiment [11], 22%; in [12] it was 57%. The “%Inh” value turned out to be 0% in the experiment on S6K1; 24% with SBK1; 18% in the experiment with SGK2; 13% in the experiment on SGK3; 9% in the experiment with SGK; 0% with SIK2. For the same compound, the “%Inh” value is listed as 20% in the experiment with SIK and 81% in the experiment on SLK.
Take `CN(C)CCOc1ccc(-c2cc(-c3c[nH]nc3-c3ccccn3)ccn2)cc1` [GW835314]: the “%Inh” value in experiment [1] was found to be 0%; in experiment [2], 17%; in experiment [3], 8%; in experiment [4], 1%; in experiment [5] it was 0%; in experiment [6], 40%. The “%Inh” value in experiment [7] was 21%; in experiment [8], 16%; in [9], 84%; in experiment [10], 10%; in experiment [11] it was 19%; in experiment [12] it was 89%. In addition, the “%Inh” value in the experiment on S6K1 turned out to be 8%; with SBK1, 21%; with SGK2, 9%; in the experiment with SGK3, 23%; with SGK, 8%; in the experiment with SIK2 it was 15%. Also, the results for the “%Inh” value with SIK and in the experiment with SLK were 21% and 36%, respectively.
As for `O=C(NCCCN1CCOC1=O)c1cnc(NCc2cc(Cl)ccc2Cl)nc1NC1CCCC1`, the “%Inh” value is 10% in experiment [1]; 0% in experiment [2]; 15% in [3]; 8% in experiment [4]; 8% in [5]; 6% in experiment [6]. For the same compound, the “%Inh” value in experiment [7] is on record as 2%; in [8], 16%; in experiment [9], 67%; in experiment [10] it was 13%; in experiment [11] it was 0%; in [12], 23%. The “%Inh” value is on record as 13% in the experiment on S6K1; 8% with SBK1; 0% with SGK2; 0% with SGK3; 0% in the experiment on SGK; 10% with SIK2. Moreover, the “%Inh” value worked out at 16% in the experiment with SIK and 11% in the experiment on SLK.
With `CNC(=O)c1ccccc1Sc1ccc2c(/C=C/c3ccccn3)n[nH]c2c1`, the “%Inh” value in experiment [1], in experiment [2], in experiment [3], in experiment [4], in experiment [5] and in experiment [6] was 0% throughout. Moreover, the “%Inh” value in [7] came out at 0%; in experiment [8], 0%; in experiment [9], 11%; in [10] it was 6%; in [11], 0%; in [12], 15%. Moreover, the “%Inh” value in the experiment with S6K1 was 2%; in the experiment with SBK1, 0%; in the experiment on SGK2 it was 0%; in the experiment with SGK, 0%; in the experiment on SIK it was 0%; with SLK, 84%.
